From ChEMBL document CHEMBL3433997, “St. Jude Leishmania screening dataset” (2016)

Key:
Assay type in all cases: functional
[1] = biological target: Solute carrier family 2, facilitated glucose transporter member 1 (Homo sapiens) (UniProt P11166); assay: ST_JUDE_LEISH: Cytotoxicity at 2uM final concentration against transgenic Leishmania Mexicana promastigotes LmGLUT1 that are glucose transport deficient and complemented with the human glucose transporter GLUT1. Activity is measured by DNA content using SYBR green in vitro
[2] = biological target: Hexose transporter 1 (Plasmodium falciparum) (UniProt O97467); assay: ST_JUDE_LEISH: Cytotoxicity at 2uM final concentration against transgenic Leishmania Mexicana promastigotes LmPfHT that are glucose transport deficient and complemented with the Plasmodium falciparum hexose transporter. Activity is measured by DNA content using SYBR green in vitro
[3] = biological target: Glucose transporter (Leishmania mexicana) (UniProt O61059); assay: ST_JUDE_LEISH: Cytotoxicity at 2uM final concentration against transgenic Leishmania Mexicana promastigotes LmGT2 that are glucose transport deficient and complemented with the L. Mexicana glucose transporter 2. Activity is measured by DNA content using SYBR green in vitro

Solute carrier family 2, facilitated glucose transporter member 1 (Homo sapiens), sequence (P11166 whole entry): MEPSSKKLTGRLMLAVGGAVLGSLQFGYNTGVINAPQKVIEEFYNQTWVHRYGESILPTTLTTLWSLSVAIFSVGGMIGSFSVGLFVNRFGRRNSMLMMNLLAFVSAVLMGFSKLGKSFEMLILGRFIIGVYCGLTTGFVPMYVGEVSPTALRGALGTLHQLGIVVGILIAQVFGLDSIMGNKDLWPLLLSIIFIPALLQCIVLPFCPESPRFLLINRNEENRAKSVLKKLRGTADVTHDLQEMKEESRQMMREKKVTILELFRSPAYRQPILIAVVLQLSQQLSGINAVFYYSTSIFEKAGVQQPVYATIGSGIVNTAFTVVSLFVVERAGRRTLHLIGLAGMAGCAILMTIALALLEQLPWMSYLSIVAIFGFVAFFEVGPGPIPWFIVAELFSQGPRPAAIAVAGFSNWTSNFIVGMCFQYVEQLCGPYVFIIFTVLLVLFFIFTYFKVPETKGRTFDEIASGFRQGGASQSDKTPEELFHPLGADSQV

SMILES: O=C(C=Cc1ccc(Cl)c(Cl)c1)NCCCCCN1CCCC(CCCNC(=O)c2ccc3c(c2)OCO3)C1 (stereo not drawn)
- inhibition [1]: 2.29%
- inhibition [2]: 0.94%
- inhibition [3]: -0.94%

SMILES: COc1cccc2cc(C(=O)N[C@@H](CC(C)C)C(=O)N[C@H](C=NN3CCOC3=O)CC(C)C)oc12
- inhibition [1]: 2.15%
- inhibition [2]: 4.14%
- inhibition [3]: 1.9%

SMILES: O=S(=O)(Nc1cccc(CCN2CCC(N3CCCCC3)CC2)c1)c1cccc2cccnc12
- inhibition [1]: 0.25%
- inhibition [2]: 0.35%
- inhibition [3]: -2.07%

SMILES: CCN1CCC(N(Cc2ccc(-c3ccc(C(F)(F)F)cc3)cc2)C(=O)Cn2c(CCc3cccc(F)c3F)cc(=O)c3ccccc32)C1 (stereo not drawn)
- inhibition [1]: 0.08%
- inhibition [2]: 1.38%
- inhibition [3]: -0.49%

SMILES: CCN1CCc2c1cc(C(=O)N[C@@H](Cc1ccccc1)[C@H](O)CNC(C)(C)c1cccc(C(F)(F)F)c1)cc2N1CCCCS1(=O)=O
- inhibition [1]: 5.34%
- inhibition [2]: -3.32%
- inhibition [3]: 2.66%

SMILES: O=C(CNC1=NCCN1)Nc1ccc(NC(=O)Nc2ccc(NC(=O)CNC3=NCCN3)cc2)cc1
- inhibition [1]: 3.51%
- inhibition [2]: 4.85%
- inhibition [3]: 0.21%

SMILES: CCN(CC)S(=O)(=O)c1ccc(CCOCCCCCNCC(O)c2cc(Cl)c(N)c(Cl)c2)s1 (stereo not drawn)
- inhibition [1]: 2.8%
- inhibition [2]: -2.21%
- inhibition [3]: 1.26%

SMILES: CCCCC(=O)Nc1nonc1-c1ccc(OCC)c(OCC)c1
- inhibition [1]: -0.29%
- inhibition [2]: -0.24%
- inhibition [3]: -4.47%

SMILES: COc1ccc(NC(=O)Nc2ccc(-c3ccc(-c4nc5cccc(C)c5[nH]4)s3)cc2)cc1
- inhibition [1]: 4.04%
- inhibition [2]: 4.64%
- inhibition [3]: 3.71%

SMILES: CO/C(=C\C=C\c1cc2cc(Cl)c(Cl)cc2[nH]1)C(=O)NC1CCN(CCOc2ccccc2)CC1
- inhibition [1]: 8.51%
- inhibition [2]: 7.84%
- inhibition [3]: 0.9%

SMILES: CN1CCCC(CN2CCN(Cc3cccc(-c4cccc(-c5nc6ccccc6[nH]5)c4)c3)CC2)C1 (stereo not drawn)
- inhibition [1]: 1.59%
- inhibition [2]: 2.2%
- inhibition [3]: -0.86%
